Calls of active or inactive are those of the source. Rule for the calls: active = hit-call score of the fitted dose curve at least 0.9, where 1 is the maximum; inactive = score below 0.9.
read-out: Cytochrome P450 3A7 (Homo sapiens) (UniProt P24462); assay: LTEA_HepaRG_CYP3A7: Life Technologies and Expression Analysis (LTEA) Assay for CYP3A7 using HepaRG (AID 2283492); conditions: mRNA level, 48 h; actives raise or lower the signal
Summary of the method: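 Cells were thawed, plated, cultured 48 h, then treated for a further 48 h with chemicals (eight-point half-log series from 100 uM, 0.5% DMSO). RNA was isolated and CYP3A7 expression quantified by qRT-PCR normalised to ACTB, GAPDH and POLR2A.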

Sequence of Cytochrome P450 3A7 (Homo sapiens) (P24462 whole entry, looked up): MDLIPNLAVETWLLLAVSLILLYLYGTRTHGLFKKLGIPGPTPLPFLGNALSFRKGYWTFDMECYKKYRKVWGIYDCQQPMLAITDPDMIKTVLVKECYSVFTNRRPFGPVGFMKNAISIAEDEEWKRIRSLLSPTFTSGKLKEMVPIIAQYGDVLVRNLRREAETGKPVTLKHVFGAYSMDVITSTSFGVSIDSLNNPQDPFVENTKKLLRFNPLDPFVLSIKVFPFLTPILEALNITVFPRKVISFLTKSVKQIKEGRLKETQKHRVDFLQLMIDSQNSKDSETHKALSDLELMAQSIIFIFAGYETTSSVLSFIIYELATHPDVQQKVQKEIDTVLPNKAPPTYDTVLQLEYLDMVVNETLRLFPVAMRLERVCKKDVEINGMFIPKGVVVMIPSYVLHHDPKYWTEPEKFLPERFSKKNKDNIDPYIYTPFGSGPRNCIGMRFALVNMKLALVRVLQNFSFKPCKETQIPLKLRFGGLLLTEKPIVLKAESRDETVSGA

Which outcome does the source give for CSc1ccc(Oc2ccc(S(N)(=O)=O)cc2CN(C)C)cc1C here?
The outcome was “inactive”.

CCCCOC(=O)CCCCC(=O)OCCCC was tested. Which outcome did it give?
The outcome was “inactive”.

For COc1ccc(C(=O)Nc2nc3ccccc3c(NCc3ccccc3)c2C#N)cc1, which AC50 is on record?
The AC50 was 14.3 µM (active).

CN(C)C(=O)NC1(c2ccccc2)CCN(CC[C@@]2(c3ccc(F)c(F)c3)CN(C(=O)c3ccccc3)CCO2)CC1 was tested. Which AC50 did it give?
The AC50 was 2.8 µM (active).

How did the AC50 turn out when Cc1cc(Cc2ccc(N)c(C)c2)ccc1N was run?
The AC50 was 10.8 µM (active).

Which AC50 does the source give for Cc1cc(SC2=C(O)C[C@@](CCc3ccc(N)cc3)(C(C)C)OC2=O)c(C(C)(C)C)cc1CO here?
Its AC50 is 0.151 µM (active).

How did the outcome turn out when CCCCCCC(C=O)=Cc1ccccc1 was run?
The outcome was “inactive”.

How did the outcome turn out when O=C1O[C@H]([C@H](O)CO)C(O)=C1O was run?
Its outcome is “inactive”.

Which outcome does the source give for CCC(C)N(C)C(=O)c1cc2ccccc2c(-c2ccccc2Cl)n1 (stereo not drawn) here?
The outcome was “inactive”.

With OCC(O)CO as the compound, how does the outcome read?
Its outcome is “inactive”.

CCCCc1nc2cccnc2n1Cc1ccc(-c2ccccc2-c2nnn[nH]2)cc1 was tested. Which AC50 did it give?
Its AC50 is 13.7 µM (active).

With O=C(O)CC(O)(CC(=O)O)C(=O)O as the compound, how does the outcome read?
The outcome was “inactive”.

Which outcome does the source give for O=Cc1ccccc1C=O here?
The outcome was “inactive”.

With CC1(C)C(=O)NC(=O)N1CO as the compound, how does the outcome read?
The outcome was “inactive”.

CCCC[C@H]1CN(CC2CCOCC2)C(=O)OC12CCN(C1(C)CCN(C(=O)c3c(C)ncnc3C)CC1)CC2 was tested. Which outcome did it give?
The outcome was “inactive”.

C#CC(O)C(CC)CCCC (stereo not drawn) was tested. Which outcome did it give?
Its outcome is “inactive”.

With Cc1ccc(C(C)(C)C)c(O)c1 as the compound, how does the outcome read?
Its outcome is “inactive”.

read-out: CYP3A5 (gene 1577); assay: LTEA_HepaRG_CYP3A5: Life Technologies and Expression Analysis (LTEA) Assay for CYP3A5 using HepaRG (AID 2283493); conditions: mRNA level, 48 h; actives raise or lower the signal
Summary of the method: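 Readout was CYP3A5 mRNA by qRT-PCR. HepaRG cultures were exposed for 48 h in serum-free induction medium to chemicals at up to 100 uM, and responses were fitted in both directions relative to DMSO vehicle.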

Which outcome does the source give for COC(=O)CCCC(=O)OC here?
Its outcome is “inactive”.

For CCc1nc(N)nc(N)c1-c1ccc(Cl)cc1, which outcome is on record?
Its outcome is “inactive”.

How did the outcome turn out when NC=O was run?
Its outcome is “inactive”.

With CC(=O)S[C@H](C(=O)N[C@H]1Cc2ccccc2[C@H]2CCC[C@@H](C(=O)O)N2C1=O)C(C)C as the compound, how does the outcome read?
Its outcome is “inactive”.

With CC(=O)CC(c1ccccc1)c1c(O)c2ccccc2oc1=O (stereo not drawn) as the compound, how does the outcome read?
The outcome was “inactive”.

With NCCOCCOCCN as the compound, how does the outcome read?
The outcome was “inactive”.

How did the outcome turn out when Cc1cc(Cc2ccc(N)c(C)c2)ccc1N was run?
Its outcome is “inactive”.

O=C1O[C@H]([C@H](O)CO)C(O)=C1O was tested. Which outcome did it give?
Its outcome is “inactive”.

CCC(C)N(C)C(=O)c1cc2ccccc2c(-c2ccccc2Cl)n1 (stereo not drawn) was tested. Which AC50 did it give?
Its AC50 is 31.8 µM (active).

Which outcome does the source give for CCCCc1nc2cccnc2n1Cc1ccc(-c2ccccc2-c2nnn[nH]2)cc1 here?
Its outcome is “inactive”.

How did the outcome turn out when CCCC[C@H]1CN(CC2CCOCC2)C(=O)OC12CCN(C1(C)CCN(C(=O)c3c(C)ncnc3C)CC1)CC2 was run?
Its outcome is “inactive”.

With C#CC(O)C(CC)CCCC (stereo not drawn) as the compound, how does the outcome read?
The outcome was “inactive”.

read-out: Fatty Acid-Binding Protein 1 (FABP1), FABP1 (gene 2168); assay: LTEA_HepaRG_FABP1: Life Technologies and Expression Analysis (LTEA) Assay for Fatty Acid-Binding Protein 1 (FABP1) using HepaRG (AID 2283494); conditions: mRNA level, 48 h; actives raise or lower the signal
Summary of the method: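 FABP1 expression by TaqMan qRT-PCR, normalised to three housekeeping genes, in HepaRG cells after 48 h chemical treatment. Eight-point half-log series topping at 100 uM in 0.5% DMSO, duplicates; gain or loss fitted relative to vehicle.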

With COC(=O)CCCC(=O)OC as the compound, how does the outcome read?
The outcome was “inactive”.

Which outcome does the source give for O=C(O)CN(CC(=O)O)CC(=O)O here?
The outcome was “inactive”.

How did the outcome turn out when CCc1nc(N)nc(N)c1-c1ccc(Cl)cc1 was run?
Its outcome is “inactive”.

For CC(C)c1cccc(C(C)C)c1NC(=O)NS(=O)(=O)c1cc(C(C)(C)O)co1, which AC50 is on record?
The AC50 was 43.1 µM (active).

Oc1ccc(O)cc1 was tested. Which outcome did it give?
Its outcome is “inactive”.

NC=O was tested. Which outcome did it give?
The outcome was “inactive”.

For CC(=O)S[C@H](C(=O)N[C@H]1Cc2ccccc2[C@H]2CCC[C@@H](C(=O)O)N2C1=O)C(C)C, which outcome is on record?
Its outcome is “inactive”.

Which outcome does the source give for CC(=O)CC(c1ccccc1)c1c(O)c2ccccc2oc1=O (stereo not drawn) here?
Its outcome is “inactive”.

How did the outcome turn out when NCCOCCOCCN was run?
Its outcome is “inactive”.

For O=C(O)c1[nH]n(-c2ccc(S(=O)(=O)O)cc2)c(=O)c1N=Nc1ccc(S(=O)(=O)O)cc1, which outcome is on record?
Its outcome is “inactive”.

How did the outcome turn out when CCc1cc(C2=C(C(=O)O)N(c3ccccc3C(F)(F)F)S(=O)(=O)c3ccccc32)cc2c1OCO2 was run?
The outcome was “inactive”.

How did the outcome turn out when CCCCCCCCCC[N+](C)(C)[O-] was run?
The outcome was “inactive”.

For CN(C)CCCN1c2ccccc2Sc2ccc(Cl)cc21, which AC50 is on record?
Its AC50 is 88.3 µM (active).

CSc1ccc(Oc2ccc(S(N)(=O)=O)cc2CN(C)C)cc1C was tested. Which outcome did it give?
The outcome was “inactive”.

Which outcome does the source give for CCCCOC(=O)CCCCC(=O)OCCCC here?
Its outcome is “inactive”.

For COc1ccc(C(=O)Nc2nc3ccccc3c(NCc3ccccc3)c2C#N)cc1, which AC50 is on record?
The AC50 was 18 µM (active).

Which outcome does the source give for CN(C)C(=O)NC1(c2ccccc2)CCN(CC[C@@]2(c3ccc(F)c(F)c3)CN(C(=O)c3ccccc3)CCO2)CC1 here?
Its outcome is “inactive”.

Which outcome does the source give for Cc1cc(Cc2ccc(N)c(C)c2)ccc1N here?
The outcome was “inactive”.

For Cc1cc(SC2=C(O)C[C@@](CCc3ccc(N)cc3)(C(C)C)OC2=O)c(C(C)(C)C)cc1CO, which AC50 is on record?
Its AC50 is 3.12 µM (active).

For CCCCCCC(C=O)=Cc1ccccc1, which outcome is on record?
Its outcome is “inactive”.

Which outcome does the source give for O=C1O[C@H]([C@H](O)CO)C(O)=C1O here?
Its outcome is “inactive”.

For CCC(C)N(C)C(=O)c1cc2ccccc2c(-c2ccccc2Cl)n1 (stereo not drawn), which AC50 is on record?
Its AC50 is 13 µM (active).

How did the outcome turn out when OCC(O)CO was run?
Its outcome is “inactive”.

How did the outcome turn out when O=C(O)CC(O)(CC(=O)O)C(=O)O was run?
The outcome was “inactive”.

Which outcome does the source give for O=Cc1ccccc1C=O here?
The outcome was “inactive”.

For CC1(C)C(=O)NC(=O)N1CO, which outcome is on record?
The outcome was “inactive”.

For CCCC[C@H]1CN(CC2CCOCC2)C(=O)OC12CCN(C1(C)CCN(C(=O)c3c(C)ncnc3C)CC1)CC2, which outcome is on record?
Its outcome is “inactive”.

With C#CC(O)C(CC)CCCC (stereo not drawn) as the compound, how does the outcome read?
The outcome was “inactive”.

Cc1ccc(C(C)(C)C)c(O)c1 was tested. Which outcome did it give?
Its outcome is “inactive”.

read-out: Cytochrome P450 4A22 (Homo sapiens) (UniProt Q5TCH4); assay: LTEA_HepaRG_CYP4A22: Life Technologies and Expression Analysis (LTEA) Assay for Cytochrome P450 4A22 (CYP4A22) using HepaRG (AID 2283495); conditions: mRNA level, 48 h; actives raise or lower the signal
Summary of the method: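 Cryopreserved HepaRG cells, plated and cultured 48 h, then switched to serum-free induction medium and treated 48 h (duplicates, up to 100 uM, half-log steps, 0.5% DMSO). Expression change of CYP4A22 was fitted bidirectionally against vehicle.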

Which outcome does the source give for COC(=O)CCCC(=O)OC here?
The outcome was “inactive”.

With O=C(O)CN(CC(=O)O)CC(=O)O as the compound, how does the outcome read?
The outcome was “inactive”.

CCc1nc(N)nc(N)c1-c1ccc(Cl)cc1 was tested. Which AC50 did it give?
Its AC50 is 60.7 µM (active).

How did the AC50 turn out when CC(C)c1cccc(C(C)C)c1NC(=O)NS(=O)(=O)c1cc(C(C)(C)O)co1 was run?
Its AC50 is 31.6 µM (active).

With Oc1ccc(O)cc1 as the compound, how does the outcome read?
The outcome was “inactive”.

Which outcome does the source give for NC=O here?
Its outcome is “inactive”.

How did the outcome turn out when CC(=O)S[C@H](C(=O)N[C@H]1Cc2ccccc2[C@H]2CCC[C@@H](C(=O)O)N2C1=O)C(C)C was run?
The outcome was “inactive”.

With CC(=O)CC(c1ccccc1)c1c(O)c2ccccc2oc1=O (stereo not drawn) as the compound, how does the outcome read?
The outcome was “inactive”.

Which outcome does the source give for NCCOCCOCCN here?
Its outcome is “inactive”.

Which outcome does the source give for O=C(O)c1[nH]n(-c2ccc(S(=O)(=O)O)cc2)c(=O)c1N=Nc1ccc(S(=O)(=O)O)cc1 here?
The outcome was “inactive”.

How did the AC50 turn out when CCc1cc(C2=C(C(=O)O)N(c3ccccc3C(F)(F)F)S(=O)(=O)c3ccccc32)cc2c1OCO2 was run?
The AC50 was 41 µM (active).

Which outcome does the source give for CCCCCCCCCC[N+](C)(C)[O-] here?
The outcome was “inactive”.

With CN(C)CCCN1c2ccccc2Sc2ccc(Cl)cc21 as the compound, how does the outcome read?
Its outcome is “inactive”.

Which AC50 does the source give for CSc1ccc(Oc2ccc(S(N)(=O)=O)cc2CN(C)C)cc1C here?
The AC50 was 85.1 µM (active).

CCCCOC(=O)CCCCC(=O)OCCCC was tested. Which outcome did it give?
Its outcome is “inactive”.

For COc1ccc(C(=O)Nc2nc3ccccc3c(NCc3ccccc3)c2C#N)cc1, which AC50 is on record?
Its AC50 is 27.1 µM (active).

Which AC50 does the source give for CN(C)C(=O)NC1(c2ccccc2)CCN(CC[C@@]2(c3ccc(F)c(F)c3)CN(C(=O)c3ccccc3)CCO2)CC1 here?
Its AC50 is 47.3 µM (active).

Cc1cc(Cc2ccc(N)c(C)c2)ccc1N was tested. Which outcome did it give?
The outcome was “inactive”.

For Cc1cc(SC2=C(O)C[C@@](CCc3ccc(N)cc3)(C(C)C)OC2=O)c(C(C)(C)C)cc1CO, which AC50 is on record?
Its AC50 is 1.67 µM (active).

For CCCCCCC(C=O)=Cc1ccccc1, which outcome is on record?
The outcome was “inactive”.

For O=C1O[C@H]([C@H](O)CO)C(O)=C1O, which outcome is on record?
The outcome was “inactive”.

With CCC(C)N(C)C(=O)c1cc2ccccc2c(-c2ccccc2Cl)n1 (stereo not drawn) as the compound, how does the AC50 read?
The AC50 was 13.1 µM (active).

OCC(O)CO was tested. Which outcome did it give?
The outcome was “inactive”.

With CCCCc1nc2cccnc2n1Cc1ccc(-c2ccccc2-c2nnn[nH]2)cc1 as the compound, how does the outcome read?
The outcome was “inactive”.

With O=C(O)CC(O)(CC(=O)O)C(=O)O as the compound, how does the outcome read?
Its outcome is “inactive”.

Which outcome does the source give for O=Cc1ccccc1C=O here?
Its outcome is “inactive”.

CC1(C)C(=O)NC(=O)N1CO was tested. Which outcome did it give?
Its outcome is “inactive”.

With CCCC[C@H]1CN(CC2CCOCC2)C(=O)OC12CCN(C1(C)CCN(C(=O)c3c(C)ncnc3C)CC1)CC2 as the compound, how does the outcome read?
The outcome was “inactive”.

For C#CC(O)C(CC)CCCC (stereo not drawn), which outcome is on record?
Its outcome is “inactive”.

How did the outcome turn out when Cc1ccc(C(C)(C)C)c(O)c1 was run?
The outcome was “inactive”.

Source: PubChem BioAssay (EPA / NIEHS)
